Reference: PubChem BioAssay AID2284201 (EPA ToxCast)
The source made the active and inactive calls. The calls were made as follows: active = hit-call score of the fitted dose curve at least 0.9, where 1 is the maximum; inactive = score below 0.9.

Biological target: SLC6A2 (gene 6530) (UniProt P23975)
Assay: ERF_FR_TR_hSLC6A2: Eurofins (ERF) Radioligand Transport Binding LeadHunter Assay for human Norepinephrine NET Antagonism, conducted at France lab site
Procedure: ERF_FR_TR_hSLC6A2 is a biochemical, single-readout assay that uses extracted gene-proteins in a cell-free assay. Measurements were taken 2 hour after chemical dosing in a 96-well plate. See NET Human Norepinephrine Transporter Binding (Antagonist Radioligand) Assay, Cerep.ERF_FR_TR_hSLC6A2 is an assay component calculated from the ERF_FR_TR_hSLC6A2 assay. It is designed to measure radioligand binding using a type of binding reporter as detected by scintillation counting with radiometry technology.Data from the assay component ERF_FR_TR_hSLC6A2 was analyzed at the assay endpoint, ERF_FR_TR_hSLC6A2, in the positive analysis fitting direction relative to DMSO as the negative control and baseline of activity. Using a type of binding reporter, loss-of-signal activity can be used to understand changes in enzymatic activity as they relate to gene SLC6A2. To generalize the intended target to other relatable targets, this assay endpoint is annotated to the transporter intended target family, where the subfamily is SLC6 / Monoamine.
Human cells are incubated for 120 minutes at 4C with [3H]nisoxetine (1 nM) ligand and protriptyline as control inhibitor. Test Sample Requirements: Minimum for 1) Screen: 60 ul of 10 mM stock -OR- 1 mg (pre-weighed) for 10 uM final testing. 2) Dose Response: 90 ul of 10 mM stock -OR- 1 mg (pre-weighed) for a top concentration at 10 uM.

Sequence of SLC6A2 (gene 6530) (P23975 whole entry, looked up): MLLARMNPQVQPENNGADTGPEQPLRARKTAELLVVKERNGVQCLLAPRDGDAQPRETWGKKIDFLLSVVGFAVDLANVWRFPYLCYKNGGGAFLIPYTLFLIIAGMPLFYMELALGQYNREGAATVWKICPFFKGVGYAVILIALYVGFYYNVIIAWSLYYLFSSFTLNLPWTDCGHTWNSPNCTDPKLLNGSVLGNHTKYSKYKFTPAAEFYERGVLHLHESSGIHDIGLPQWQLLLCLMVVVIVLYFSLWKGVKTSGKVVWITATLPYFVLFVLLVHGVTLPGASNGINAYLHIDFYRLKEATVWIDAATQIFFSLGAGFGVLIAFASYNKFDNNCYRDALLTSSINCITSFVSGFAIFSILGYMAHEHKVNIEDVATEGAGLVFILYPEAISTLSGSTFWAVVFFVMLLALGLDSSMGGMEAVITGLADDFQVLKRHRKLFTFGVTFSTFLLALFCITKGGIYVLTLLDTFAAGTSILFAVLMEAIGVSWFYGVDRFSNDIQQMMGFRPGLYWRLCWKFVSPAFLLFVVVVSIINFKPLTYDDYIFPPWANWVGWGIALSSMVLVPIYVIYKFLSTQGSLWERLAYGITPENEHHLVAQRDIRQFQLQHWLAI

| Compound | outcome | AC50 |
| --- | --- | --- |
| CCCCC[C@H](O)CC(=O)CCc1ccc(O)c(OC)c1 | inactive | – |
| COc1cc(/C=C/C(=O)CC(=O)/C=C/c2ccc(O)c(OC)c2)ccc1O | – | 2.63 µM (active) |
| COc1cc(CCC(=O)CC(=O)CCc2ccc(O)c(OC)c2)ccc1O | inactive | – |
| O=C(/C=C/c1ccc(O)cc1)CC(=O)/C=C/c1ccc(O)cc1 | – | 2.12 µM (active) |
